# Results as given in PubChem BioAssay (NCATS).
# Records with an inconclusive call do not appear. Entries that show only a call come without a potency. A number with no mark means an inactive call. Calls of active or inactive are those of the source. Calls follow the shape of the dose curve; as a rule, active = well fitted curve in the direction sought with a large enough effect; inconclusive = small, poorly fitted or top-dose-only effect, or another doubt; inactive = no such curve, though single readings can be large; an effect the other way counts as inactive or inconclusive.
# How the values were obtained:
# [1] = molecular target: Rap guanine nucleotide exchange factor 3 (Homo sapiens) (UniProt O95398); test: Confirmatory qHTS for antagonist of cAMP-regulated guanine nucleotide exchange factor 3 (EPAC1) (AID 1645880); also: nearly all actives have a fitted effect of over 55% in size; also: potency is read from the fitted curve at half-maximal effect
# Rap guanine nucleotide exchange factor 3 (Homo sapiens), sequence (O95398 whole entry, looked up): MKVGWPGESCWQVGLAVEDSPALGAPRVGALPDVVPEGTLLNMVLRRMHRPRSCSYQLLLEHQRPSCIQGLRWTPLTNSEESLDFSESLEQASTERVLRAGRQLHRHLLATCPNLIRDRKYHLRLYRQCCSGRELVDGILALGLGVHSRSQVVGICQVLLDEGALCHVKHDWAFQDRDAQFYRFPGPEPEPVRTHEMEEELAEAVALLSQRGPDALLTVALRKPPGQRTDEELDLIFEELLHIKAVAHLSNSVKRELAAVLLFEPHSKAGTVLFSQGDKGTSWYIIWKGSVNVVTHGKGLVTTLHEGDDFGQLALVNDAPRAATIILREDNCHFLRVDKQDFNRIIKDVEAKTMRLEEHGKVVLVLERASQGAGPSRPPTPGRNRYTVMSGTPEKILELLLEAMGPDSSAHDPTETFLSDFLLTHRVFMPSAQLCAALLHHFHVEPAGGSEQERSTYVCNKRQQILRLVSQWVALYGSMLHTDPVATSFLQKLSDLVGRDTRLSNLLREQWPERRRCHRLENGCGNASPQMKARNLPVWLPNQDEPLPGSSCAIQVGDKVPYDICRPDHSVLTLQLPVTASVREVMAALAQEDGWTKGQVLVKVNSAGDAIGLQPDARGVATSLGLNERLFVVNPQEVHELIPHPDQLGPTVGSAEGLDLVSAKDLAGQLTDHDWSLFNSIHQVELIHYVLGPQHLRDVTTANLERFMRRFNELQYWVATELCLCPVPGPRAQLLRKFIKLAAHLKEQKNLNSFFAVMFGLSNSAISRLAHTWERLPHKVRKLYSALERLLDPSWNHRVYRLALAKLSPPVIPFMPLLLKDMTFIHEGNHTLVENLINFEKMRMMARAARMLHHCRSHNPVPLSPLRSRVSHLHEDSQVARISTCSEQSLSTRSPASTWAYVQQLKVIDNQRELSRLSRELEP
# Summary of the method: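 Released BODIPY-GDP fluoresces less than Rap1-bound BODIPY-GDP; the signal is followed at 480/540 nm at 5-min intervals over 30 min, after 5 min at room temperature. Reactions contain 100 nM EPAC1, 250 nM RAP1B-BODIPY-GDP and 50 uM GDP; results are normalized to ATA and DMSO.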
# [2] = molecular target: Rap guanine nucleotide exchange factor 3 (Homo sapiens) (UniProt O95398); test: Confirmatory qHTS for agonist of cAMP-regulated guanine nucleotide exchange factor 3 (EPAC1) (AID 1645881);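 also: EPAC1 catalysed release of BODIPY-GDP from Rap1B seen as fluorescence loss; nearly all actives have a fitted effect of over 75% in size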
# [3] = molecular target: Rap guanine nucleotide exchange factor 4 (Homo sapiens) (UniProt Q8WZA2); test: Confirmatory qHTS for agonist of cAMP-regulated guanine nucleotide exchange factor 4 (EPAC2) (AID 1645884);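 also: nucleotide exchange releases bodipy-GDP from Rap1 and this lowers its fluorescence; nearly all actives have a fitted effect of over 65% in size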
# Rap guanine nucleotide exchange factor 4 (Homo sapiens), sequence (Q8WZA2 whole entry, looked up): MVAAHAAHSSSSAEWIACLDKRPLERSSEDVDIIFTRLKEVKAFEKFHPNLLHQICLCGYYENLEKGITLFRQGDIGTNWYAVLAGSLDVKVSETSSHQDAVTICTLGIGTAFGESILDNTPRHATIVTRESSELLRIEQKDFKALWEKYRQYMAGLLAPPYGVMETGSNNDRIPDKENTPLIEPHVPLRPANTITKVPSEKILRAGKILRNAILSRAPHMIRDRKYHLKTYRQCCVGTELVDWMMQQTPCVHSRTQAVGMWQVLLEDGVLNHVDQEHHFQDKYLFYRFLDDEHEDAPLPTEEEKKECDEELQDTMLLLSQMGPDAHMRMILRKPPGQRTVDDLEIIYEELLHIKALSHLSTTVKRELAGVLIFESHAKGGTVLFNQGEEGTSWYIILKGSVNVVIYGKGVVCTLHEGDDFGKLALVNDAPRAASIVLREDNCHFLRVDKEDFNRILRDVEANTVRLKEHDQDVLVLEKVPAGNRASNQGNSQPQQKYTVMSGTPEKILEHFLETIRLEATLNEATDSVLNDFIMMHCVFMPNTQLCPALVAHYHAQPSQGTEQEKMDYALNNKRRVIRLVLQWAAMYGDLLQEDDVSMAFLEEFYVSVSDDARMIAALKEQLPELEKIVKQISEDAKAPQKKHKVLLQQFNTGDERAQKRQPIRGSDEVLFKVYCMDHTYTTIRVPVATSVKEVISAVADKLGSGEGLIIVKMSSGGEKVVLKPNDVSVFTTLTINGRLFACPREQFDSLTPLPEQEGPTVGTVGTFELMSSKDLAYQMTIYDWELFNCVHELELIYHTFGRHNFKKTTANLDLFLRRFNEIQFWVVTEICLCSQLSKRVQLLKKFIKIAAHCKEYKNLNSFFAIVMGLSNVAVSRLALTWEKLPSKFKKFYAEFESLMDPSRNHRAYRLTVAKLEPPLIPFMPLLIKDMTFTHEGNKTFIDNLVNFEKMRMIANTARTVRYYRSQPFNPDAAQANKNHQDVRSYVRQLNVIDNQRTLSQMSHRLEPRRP
# [4] = molecular target: Rap guanine nucleotide exchange factor 4 (Homo sapiens) (UniProt Q8WZA2); test: Confirmatory qHTS for antagonist of cAMP-regulated guanine nucleotide exchange factor 4 (EPAC2) (AID 1645885); also: nearly all actives have a fitted effect of over 25% in size; also: potency is read from the fitted curve at half-maximal effect
# [5] = molecular target: Rap guanine nucleotide exchange factor 3 (Homo sapiens) (UniProt O95398); test: Counterscreen qHTS for antagonist of cAMP-regulated guanine nucleotide exchange factor 3 (EPAC1) (AID 1645888)
# Summary of the method: (§1)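 Measured: fluorescence of BODIPY-GDP bound to Rap1B, which falls as exchange proceeds. Conditions include 50 uM competing GDP, 5 and 30 min reads, and a later cAMP challenge for antagonist detection.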
# [6] = molecular target: Rap guanine nucleotide exchange factor 3 (Homo sapiens) (UniProt O95398); test: Counterscreen qHTS for agonist of cAMP-regulated guanine nucleotide exchange factor 3 (EPAC1) (AID 1645889); also: nearly all actives have a fitted effect of over 40% in size
# Summary of the method: as §1
SMILES,Potency [1],Potency [2],Potency [3],Potency [4],Potency [5],activation [3],"activity change, negative = inhibition [5]",activation [6],Potency [6]
CNc1ccc(Br)cc(C(=O)/C=C/c2ccc(Cl)cc2Cl)c1=O,12 µM (active),inactive,inactive,inactive,inactive,–,–,–,–
Cc1nc(Cl)sc1C(=O)NC(C)c1ccc(Cl)cc1 (centres undefined),inactive,inactive,inactive,inactive,inactive,–,–,–,–
Cc1ccc(C)c(N(C)C(=O)c2cn(C)c(=O)c3ccccc23)c1,inactive,inactive,inactive,inactive,inactive,–,–,–,–
CCCCN(CCCC)S(=O)(=O)c1ccc(C(=O)Nc2sc3c(c2C(N)=O)CCN(CC)C3)cc1,inactive,inactive,inactive,inactive,inactive,–,–,–,–
CCOc1ccc(S(=O)(=O)n2ccc(C)n2)c2ccccc12,inactive,inactive,inactive,inactive,inactive,–,–,–,–
CC1(C(=O)NS(=O)(=O)c2ccc(Cl)s2)CCN1C(=O)c1ccc(C2CCCCC2)cc1 (centres undefined),79.4 µM (active),inactive,–,inactive,–,"6.57% [at 17.1 µM, percent relative to cAMP agonist control]",-3.31% [at 30.8 µM],-4.08% [at 30.8 µM],–
C[C@H](c1ccccc1)N1C[C@@H](COCc2ccccc2)Oc2cc(N3CC[C@@H](O)C3)ccc2S1(=O)=O,inactive,inactive,inactive,inactive,inactive,–,–,–,–
COc1ccc(C(=O)NCC2(c3ccccc3)CCCC2)c(OC)c1,inactive,inactive,–,inactive,–,"-2.19% [at 17.1 µM, percent relative to cAMP agonist control]",-13.7% [at 30.8 µM],–,–
C=CC[C@@H](CC(=O)NCCO)C(=O)N[C@@H](C)COC(=O)[C@H](CC=C)CC(=O)OC(C)(C)C,inactive,inactive,–,inactive,–,"-2.5% [at 17.1 µM, percent relative to cAMP agonist control]",2.15% [at 30.8 µM],-7.04% [at 30.8 µM],–
O=C(Nc1cccs1)Nc1ccccc1Cl,inactive,inactive,–,inactive,–,"6.52% [at 17.1 µM, percent relative to cAMP agonist control]",6.73% [at 30.8 µM],–,–
CC(C)(C)c1cc(-c2csc(Nc3ccccc3)[n+]2Cc2ccc(C(=O)O)cc2)cc(C(C)(C)C)c1O,67.5 µM (active),inactive,inactive,84.9 µM (active),inactive,–,–,–,inactive
COc1cccc(NC(=O)c2csc3c2CCCC3)c1,inactive,inactive,–,inactive,–,"8.66% [at 17.1 µM, percent relative to cAMP agonist control]",-28.5% [at 30.8 µM],–,–
CN(Cc1ccc(F)cc1)C(=O)c1cccc(OCc2ccccc2)c1,inactive,inactive,–,inactive,–,"10.9% [at 17.1 µM, percent relative to cAMP agonist control]",1.29% [at 30.8 µM],-0.388% [at 30.8 µM],–
Oc1ccc(-c2csc(Nc3cccnc3)n2)cc1,inactive,inactive,–,inactive,–,"0.321% [at 17.1 µM, percent relative to cAMP agonist control]",-8.51% [at 30.8 µM],–,–
c1ccc2c(c1)oc1c(-c3ccc4nccn4c3)cccc12,inactive,inactive,–,inactive,–,"0% [at 17.1 µM, percent relative to cAMP agonist control]",-16.8% [at 30.8 µM],14.4% [at 30.8 µM],–
Cc1ccc(NC(=O)N2CCN(c3nnc(C)c4c(C)n(-c5ccc(Cl)cc5)nc34)CC2)c(C)c1,inactive,inactive,inactive,inactive,inactive,–,–,–,inactive
CC(C)CC1C(=O)N(Cc2cn(CCC3OCCO3)nn2)CCS(=O)(=O)N1Cc1ccc(-c2ccc(F)cc2)cc1 (centres undefined),inactive,inactive,–,4.26 µM (active),–,"7.64% [at 17.1 µM, percent relative to cAMP agonist control]",-16% [at 30.8 µM],–,–
CC(=O)Nc1ccc(CNc2nc3cc(-c4ccsc4)sc3c(=O)n2C)cc1,inactive,inactive,–,inactive,–,"-3.78% [at 17.1 µM, percent relative to cAMP agonist control]",16% [at 30.8 µM],36.9% [at 30.8 µM],–
CC(=O)N1c2ccc(S(=O)(=O)NCCc3ccccc3)cc2CC1C (centres undefined),inactive,inactive,inactive,inactive,inactive,–,–,–,inactive
C=CC(=C)CC(NC)c1ccccc1 (centres undefined),inactive,inactive,inactive,84.9 µM (active),inactive,–,–,–,inactive
